Experimental findings from paper PMC10668032, “Altered binding affinity of SIX1-Q177R correlates with enhanced WNT5A and WNT pathway effector expression in Wilms tumor” are described below.

Whole data set: some 33,000 sequences, median “e-score” near -0.05, cut for the highest 2% near 0.38. This is one part of a sample in which the highest values are shown more often than they occur.

In this assay the target is T1, SIX1-Q177R homeodomain (human, UniProt Q15475 108-198, Q177R).
T1 sequence: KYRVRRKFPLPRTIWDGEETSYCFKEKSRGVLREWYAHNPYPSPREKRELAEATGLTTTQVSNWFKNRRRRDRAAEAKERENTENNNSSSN
Description: universal protein binding microarray; Universal all-10-mer PBM (8x60K, AMADID 030236), 300 nM GST-tagged protein, Alexa Fluor 488 anti-GST; buffer, salt, pH and temperature not stated (as in Berger); high values mean tight binding. The following applies: protein: ivt; tags: N-terminal GST; dsDNA, one strand shown. In short, it runs like this: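 GST-tagged homeodomains were made by in vitro transcription/translation and quantified by anti-GST western blot against a recombinant GST standard curve. They were applied in duplicate at 300 nM final concentration to universal 'all 10-mer' protein binding microarrays (8×60K format). Binding was quantified as 8-mer E-scores with the Universal PBM Analysis Suite.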
For GGGGTGAC, the binding signal worked out at 0.16 ± 0.0356 E-score. In the case of CGGTATCA, the binding signal was determined as 0.312 ± 0.00867 E-score. Under ACACGCCG stands 0.404 ± 0.009 E-score; under GGGGTCAC, 0.29 ± 0.0253 E-score; under CACCAGTG, 0.404 ± 0.0086 E-score. CACCCTCG: the binding signal turned out to be 0.349 ± 0.0215 E-score. In the case of CACTGTGC, the binding signal is 0.204 ± 0.00431 E-score. For CTTGCACC, the binding signal stood at 0.166 ± 0.00933 E-score. Regarding CCCCGAGC, the binding signal turned out to be 0.198 ± 0.0241 E-score.

GGCGTCAA: the binding signal came out at 0.177 ± 0.0347 E-score. In the case of CGTGTGAG, the binding signal came out at 0.276 ± 0.0289 E-score. For CCCTCTAC, the binding signal was determined as 0.205 ± 0.0116 E-score. In the case of ACACTGGA, the binding signal was 0.3915 ± 0.0011 E-score. As to ACACGAGC, the binding signal was 0.3292 ± 0.0011 E-score.

As for AGTGGTAG, the binding signal amounted to 0.157 ± 0.00503 E-score. For ATAGGGGG, the binding signal amounted to 0.259 ± 0.00343 E-score.

As for GTGTTATA, the binding signal was determined as 0.432 ± 0.0299 E-score. Consider GTGTTGCA, for which the binding signal came out at 0.3853 ± 0.00118 E-score. On to ACCCGGTA, for which the binding signal turned out to be 0.236 ± 0.00419 E-score.

Regarding CAAAACAC, the binding signal worked out at 0.321 ± 0.0321 E-score. With CACGGAGG the figure was 0.222 ± 0.0241 E-score; with ATCCCCTC, 0.196 ± 0.00519 E-score. With ACTAAAAC, the binding signal was 0.168 ± 0.0313 E-score.

Regarding AACACCCG, the binding signal was 0.466 E-score. For CACTCGGC, the binding signal worked out at 0.237 ± 0.0125 E-score. On to CCCCTCCA, for which the binding signal came to 0.195 ± 0.0175 E-score. Consider ACTCCCTC, for which the binding signal stood at 0.156 ± 0.0128 E-score.

For CACGCGTA, the binding signal came to 0.184 ± 0.0106 E-score. For CGAGGAAC, the binding signal is 0.197 ± 0.0457 E-score.

For the sequence ACTAACAC, the binding signal was determined as 0.427 ± 0.0173 E-score. Regarding AACCCAGA, the binding signal turned out to be 0.214 ± 0.0243 E-score. Regarding CACGGTCA, the binding signal is 0.2431 ± 0.00219 E-score. Take GGGACCCC: the binding signal turned out to be 0.211 ± 0.0329 E-score. Take GCGGGTTA: the binding signal was found to be 0.21 ± 0.00486 E-score.

CACCTGCA: the binding signal came out at 0.213 ± 0.0191 E-score.

Take TGTAGACA: the binding signal is 0.2571 ± 0.000438 E-score. As to ACCCTACG, the binding signal came to 0.164 ± 0.0266 E-score. Turning to ATAAACCC, the binding signal came out at 0.16 ± 0.0287 E-score. As for CGACAACA, the binding signal came out at 0.245 ± 0.0238 E-score. Consider CCACACGC, for which the binding signal was 0.282 ± 0.0206 E-score. For the sequence CACCCCGG, the binding signal is 0.338 ± 0.0167 E-score.

Consider ATTGGGTG, for which the binding signal came to 0.261 ± 0.0204 E-score.

For the sequence ATGACTCC, the binding signal was determined as 0.273 ± 0.00839 E-score. Take ATCGACAC: the binding signal was 0.436 ± 0.0239 E-score. Regarding ACACCCAG, the binding signal was 0.4602 ± 0.00339 E-score. On to CACTAATG, for which the binding signal was found to be 0.164 ± 0.0232 E-score. Regarding CACACGTG, the binding signal turned out to be 0.362 ± 0.00543 E-score. Under AGATACAC stands 0.424 ± 0.0151 E-score; under CAGAGGGG, 0.193 ± 0.0159 E-score; under CACGCGAC, 0.26 ± 0.00798 E-score. As for ACGCCCCT, the binding signal was determined as 0.205 ± 0.0263 E-score. GTAGGGTA: the binding signal amounted to 0.193 ± 0.0286 E-score. With GTGTCAAA the figure was 0.4527 ± 0.00139 E-score. Turning to ATCAACAC, the binding signal turned out to be 0.3939 ± 0.00328 E-score.

ACCGCTAG: the binding signal was 0.171 ± 0.0167 E-score. With AATCTGGT, the binding signal stood at 0.159 ± 0.0527 E-score.

For AACACAAC, the binding signal was 0.176 ± 0.0727 E-score. Regarding AACAGTGT, the binding signal was 0.323 ± 0.0244 E-score. For the sequence GGTGTCAA, the binding signal was 0.49013 ± 0.000481 E-score. Regarding CACTATCC, the binding signal was found to be 0.196 ± 0.0388 E-score. As to GGGCGGTA, the binding signal came to 0.18 ± 0.0297 E-score. In the case of GGTGTTAA, the binding signal stood at 0.475 ± 0.00681 E-score.

For the sequence AGTAACCC, the binding signal worked out at 0.201 ± 0.0162 E-score.

In the case of ACGTAGAG, the binding signal stood at 0.156 ± 0.0478 E-score. Regarding CAATAGGG, the binding signal turned out to be 0.2 ± 0.0026 E-score. Under AGAGTACA stands 0.186 ± 0.00263 E-score. With ACGGTGCA the figure was 0.2931 ± 0.00041 E-score; with ACGCCACG, 0.171 ± 0.0126 E-score; with AGGTGTAC, 0.4703 ± 0.00148 E-score.

Consider CACGGATC, for which the binding signal was found to be 0.279 ± 0.0122 E-score. For the sequence CAACACAA, the binding signal amounted to 0.182 ± 0.0648 E-score. As to GCACCCGC, the binding signal was 0.227 ± 0.0318 E-score.

CACCAATC: the binding signal amounted to 0.287 ± 0.00449 E-score. With GGTGTGAA, the binding signal is 0.427 ± 0.00482 E-score. With CTATACAC the figure was 0.379 ± 0.0172 E-score; with ACCCCTCT, 0.304 ± 0.0038 E-score.

Take ACACGACG: the binding signal came out at 0.368 ± 0.0133 E-score.

On to ATATACCC, for which the binding signal was found to be 0.2382 ± 0.000608 E-score. As for GGTGTTAC, the binding signal is 0.474 ± 0.00578 E-score.

With ATGTGTAC, the binding signal came to 0.23 ± 0.0242 E-score. With CACGCGCA the figure was 0.212 ± 0.0332 E-score. ATACACTC: the binding signal worked out at 0.369 ± 0.0201 E-score.

For the sequence CCAAACAC, the binding signal is 0.3825 ± 0.00157 E-score. Under GGGTATAA stands 0.152 ± 0.0231 E-score.

With CACACCAA, the binding signal was found to be 0.38 ± 0.0115 E-score.

CACTGGGG: the binding signal turned out to be 0.287 ± 0.0142 E-score. In the case of CCACACCG, the binding signal was determined as 0.363 ± 0.0269 E-score. With GTGCTCCA, the binding signal stood at 0.183 ± 0.0244 E-score.
